Source: PubChem BioAssay (National Center for Advancing Translational Sciences (NCATS))
An excerpt weighted towards active compounds, which were near 3.7% of everything screened.
A549 tox-1 – A549 cytotoxicity, counter-screen for Nrf2 inhibitors. A549 ARE-Fluc cells, CellTiter-Fluor viability, 18-24 h. Potency, µM (doses to about 46 µM), actives largely listed as inhibitors. 390,000 tested, 0.16% active
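A549 ARE-Fluc cells in 5% FBS OPTI-MEM, 5000 cells/well, rested 2 h then exposed to compounds in concentration-response for 18-24 h at 37 °C. Viability by CellTiter-Fluor fluorescence (Ex 405/Em 525) after 30 min; luciferase luminescence (BugLite, 15 min, RT) read afterwards.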
Nrf2 block – Nrf2 pathway inhibition. A549 ARE-Fluc reporter, luciferase luminescence, 18-24 h. Potency, µM (doses to about 46 µM), hits mostly inhibitors. 360,000 tested, 2.1% active; note: nearly all actives have a fitted effect of over 60% in size
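Two sequential reads on A549 ARE_Fluc cells exposed to compound for 18-24 h: a CellTiter-Fluor fluorescence read for viability, then a luciferase luminescence read for Nrf2/ARE activity.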
Nrf2 activator – Nrf2 pathway activation | AID 624171 | 410,000 tested, 0.31% active | AREc32 ARE-luciferase reporter (MCF7-derived line), luminescence, 24 h | Potency, µM (highest dose often 46.1 µM), usual class: activators; note: nearly all actives have a fitted effect of over 65% in size
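AREc32 cells carrying an ARE-driven firefly luciferase, 1000 cells/well in OPTI-MEM with 5% FBS, dosed after overnight attachment and incubated 24 hr at 37 deg C. Steady-Glo luminescence read after 30 min at RT.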
ELG1 repair inh – inhibitors of ELG1-dependent DNA repair in HEK293T cells; HEK293T ELG1-luciferase reporter, luminescence, 16 h; DNA damage induced by 5-fluorouridine; Potency, µM (titrated, usually from 46.1 µM), actives largely listed as inhibitors; 330,000 tested, 2.3% active; AID 504467; note: nearly all actives have a fitted effect of over 55% in size
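HEK293T cells expressing luciferase-tagged ELG1 (2,000/well) received 5-Fluorouridine plus compound or DMSO for 16 hr at 37 °C. Luciferase was read by ONE-Glo luminescence after 30 min at room temperature.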
FLuc enzyme inh – firefly luciferase inhibition, Nrf2 hit validation; shares compounds with Nrf2 block; purified firefly luciferase, luminescence inhibition; Potency, µM (titrated, usually from 57.5 µM), usual class: inhibitors; 1,400 tested, 4% active; note: nearly all actives have a fitted effect of over 65% in size
Target sequence (P08659 whole entry, looked up): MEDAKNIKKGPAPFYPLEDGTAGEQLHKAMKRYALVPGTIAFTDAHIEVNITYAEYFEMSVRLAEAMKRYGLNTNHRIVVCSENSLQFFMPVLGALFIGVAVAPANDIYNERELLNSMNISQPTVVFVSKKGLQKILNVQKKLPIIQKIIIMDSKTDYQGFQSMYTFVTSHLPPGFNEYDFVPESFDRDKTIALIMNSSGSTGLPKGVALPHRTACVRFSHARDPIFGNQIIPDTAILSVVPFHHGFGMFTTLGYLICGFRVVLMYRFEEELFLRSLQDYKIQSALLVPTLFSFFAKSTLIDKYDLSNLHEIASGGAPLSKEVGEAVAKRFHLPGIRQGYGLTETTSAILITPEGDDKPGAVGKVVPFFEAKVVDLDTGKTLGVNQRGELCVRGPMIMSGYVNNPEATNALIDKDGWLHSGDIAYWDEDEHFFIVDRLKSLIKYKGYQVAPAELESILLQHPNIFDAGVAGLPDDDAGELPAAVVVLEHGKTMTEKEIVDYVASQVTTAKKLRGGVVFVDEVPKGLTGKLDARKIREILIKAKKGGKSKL
A549 tox-2 – A549 cytotoxicity, Nrf2 inhibitor counterscreen. shares compounds with Nrf2 block. A549 ARE-Fluc cells, cytotoxicity counterscreen. Potency, µM (highest dose often 46.1 µM), usual class: inhibitors. 1,400 tested, 2% active. AID 720523;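 note: cells exposed to compounds for 18 to 24 hours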
Nrf2 ARE inh – reduces Nrf2 ARE reporter signal in A549 cells; shares compounds with Nrf2 block; A549 ARE-firefly luciferase reporter, luminescence; Potency, µM (series often up to 46.1 µM), most hits filed as inhibitors; 1,400 tested, 74% active; note: nearly all actives have a fitted effect of over 65% in size
Numbers stand for hits; . = inactive; ? = inconclusive; / = not tested or not shown; [ ] = another dose, or the depositor's remark. Calls come from the whole dose curve; as a rule, active = well fitted curve in the direction sought with a large enough effect; inconclusive = small, poorly fitted or top-dose-only effect, or another doubt; inactive = no such curve, though single readings can be large; an effect the other way counts as inactive or inconclusive.

SMILES	A549 tox-1	Nrf2 block	Nrf2 activator	ELG1 repair inh	FLuc enzyme inh	A549 tox-2	Nrf2 ARE inh
O=C(NC(=S)Nc1ccc(Cc2ccncc2)cc1)c1ccc(F)cc1	.	5.8µM	.	?	.	.	?
CCC(c1nnnn1Cc1ccccc1)N(Cc1ccccc1)Cc1cc2cc(C)ccc2[nH]c1=O (configuration not stated)	?	4.11µM	/	/	.	.	?
CCn1c(C)cc(C(=O)CN2C(=O)c3ccccc3S2(=O)=O)c1C	.	3.7µM	.	?	8.5µM	.	/
Cc1ccccc1C(=O)OCc1cc(=O)n2nc(C(C)C)sc2n1	.	?	.	/	/	/	/
COc1ccc(C2Nc3ccccc3C(=O)N2Cc2ccccc2)cc1COc1cccc(C(F)(F)F)c1 (configuration not stated)	.	.	/	/	/	/	/
CC(=O)N1CCCC1c1nc2ccccc2n1Cc1ccccc1C (configuration not stated)	?	3.3µM	.	/	.	.	.
COc1cc(Cl)c(NC(=O)CCS(=O)(=O)c2cc3c(cc2Cl)NC(=O)CO3)c(OC)c1	.	?	.	/	/	/	/
COc1ccc2cc(C3(C)NC(=O)N(CC(=O)N4CCCCC4)C3=O)ccc2c1 (configuration not stated)	.	.	.	.	/	/	/
Cc1cc(C(=O)CN2C(=O)c3ccccc3S2(=O)=O)c(C)n1C(C)C	.	2.9µM	.	?	6.7µM	.	8.2µM
CC(C)(C)c1ccc(C(=O)N2CCCCCC2=O)cc1	.	9.2µM	.	?	?	.	3.7µM
Cc1nn(C)c(C)c1CN(Cc1nc(CCC(C)C)no1)C(C)C	.	1.3µM	.	?	.	.	?
Cc1cc(NC(=O)CSc2nc(=O)cc(N)n2-c2ccc(Cl)cc2)no1	.	.	.	.	/	/	/
CN(CCOc1ccc(Cl)cc1)C(=O)c1cccc(S(=O)(=O)N2CCN(Cc3ccccc3)CC2)c1	.	8.2µM	.	/	.	.	9.2µM
COc1cc(NC(=O)CSc2nc(-c3ccco3)cc(C(F)(F)F)n2)cc(OC)c1OC	.	9.2µM	.	/	.	.	?
OCCCNc1ncnc2sc(-c3ccccc3)cc12	.	?	.	?	/	/	/
Clc1ccccc1-c1nnc(-c2ccccc2CNc2ccc(Br)cc2)o1	.	?	.	/	/	/	/
Cc1ccc(-c2nc(CS(=O)(=O)CC(=O)NCCN3CCCC3)c(C)o2)cc1	.	.	.	.	/	/	/
COc1cc(/C=C(/C#N)c2ccc(C)cc2)ccc1Oc1ccc([N+](=O)[O-])cn1	.	2.91µM	.	.	.	.	?
CCOC(=O)N1CCN(C(=O)CN(C)S(=O)(=O)c2ccc(Cl)cc2)CC1	.	?	.	.	/	/	/
O=C(Nc1ccc2c(c1)OCCO2)c1cccc2nc3ccccc3nc12	20.6µM	2.59µM	.	?	?	11.6µM	/
CC1CCN(C(=O)CSc2nc3c(cnn3-c3ccccc3)c(=O)[nH]2)CC1	.	5.8µM	.	.	.	.	.
Cc1cccc2sc(NNC(=O)c3ccc(S(=O)(=O)N4CCc5ccccc5C4)cc3)nc12	.	?	.	.	.	.	6.5µM
Cc1nnsc1C(=O)Nc1ccc(S(=O)(=O)N2CCC(C)CC2)cc1	.	9.2µM	.	7.3µM	.	.	5.2µM
Cc1ccc(C(=O)Nc2nc(-c3ccccn3)cs2)cc1S(=O)(=O)N1CCOCC1	?	8.2µM	.	.	11µM	?	1.6µM
O=C(Nc1nc(-c2cc3ccccc3o2)cs1)c1ccc(S(=O)(=O)N2CCCC2)cc1	.	4.1µM	.	?	.	.	5.2µM
SMILES	A549 tox-1	Nrf2 block	Nrf2 activator	ELG1 repair inh	FLuc enzyme inh	A549 tox-2	Nrf2 ARE inh
O=C(Nc1nc(-c2ccc(S(=O)(=O)N3CCOCC3)cc2)cs1)c1ccccc1	.	4.6µM	.	13µM	?	.	/
COc1cc(-c2ccc3ncnc(NCc4cccs4)c3c2)cc(OC)c1OC	.	.	/	/	/	/	/
O=C(COc1ccccc1Cl)NCCCNC(=O)c1cccnc1	.	3.7µM	.	.	.	.	9.2µM
CCc1ccccc1NC(=O)N1CCC(NC(=O)C(Cc2ccccc2)NC(C)=O)CC1 (configuration not stated)	.	.	.	.	/	/	/
Cc1cc(C)nc(-n2nc(C)cc2NC(=O)CNCc2ccccc2)n1	.	.	.	.	/	/	/
COc1ccc2c(c1)-c1c(ssc1=S)C(C)(C)N2C(=O)CSC1=NCCS1	.	?	.	?	/	/	/
CCc1ccccc1OCC(=O)Nc1nc(-c2cccnc2)cs1	?	7.31µM	.	.	.	?	?
COc1ccc(CCNS(=O)(=O)c2cc3c4c(c2)C(C)C(=O)N4CCC3)cc1OC (configuration not stated)	?	?	.	.	/	/	/
CC[C@H](C)[C@@H](C(=O)NCCCCCCCCCCC(=O)N1CCN(C(=O)OC(C)(C)C)CC1)n1cc(CCCCCNC(=O)OC(C)(C)C)nn1	.	5.8µM	.	?	.	.	7.3µM
Cc1ccc(C(=O)Oc2coc(CSc3nnc(NC(=O)c4cccs4)s3)cc2=O)cc1	.	6.51µM	.	.	?	.	4.61µM
O=C(NCc1cccs1)c1nc2c(nnn2Cc2ccccc2Cl)c(=O)[nH]1	?	5.8µM	.	16.4µM	?	?	2.06µM
CC(N)c1csc(Nc2ccc(S(C)(=O)=O)cc2)n1 (configuration not stated)	/	/	.	/	/	/	/
CC1Sc2ccc(S(=O)(=O)N3CCC(C(=O)N4CCN(C)CC4)CC3)cc2NC1=O (configuration not stated)	.	.	.	.	/	/	/
CC(=O)Nc1ccc(-c2csc(NC(=O)Cc3ccccc3F)n2)cc1	.	?	.	.	/	/	/
COC(=O)c1ccccc1NC(=O)COC(=O)c1ccccc1N=Nc1ccc(N(C)C)cc1	.	?	.	?	/	/	/
CCCCNC(=O)C1(C)CCN1C(=O)c1ccc(OC)c(C(F)(F)F)c1 (configuration not stated)	/	/	.[9.22 µM]	/	/	/	/
COc1cc(C(=O)N/N=C/c2ccc(OC(=O)c3ccccc3Cl)c(OC)c2)ccc1O	.	1.46µM	.	.	0.536µM	.	0.92µM
O=C(O)C(Cc1c[nH]c2ccccc12)N1C(=O)C2C3c4ccccc4C(c4ccccc43)C2C1=O (configuration not stated)	.	.	.	.	/	/	/
Cc1cc(C)c(NC(=O)CSc2ncc3c(n2)-c2cc(Cl)ccc2N(C)S3(=O)=O)c(C)c1	.	4.6µM	.	/	.	.	.
